Laboratory results: PubChem BioAssay AID708 (SRMLSC, 2007)
Hit rate of the full screen: of about 65,000 compounds, fewer than 10 were called active.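 Rule for the calls: active = at 10 µM dose, initial 340 nm absorbance at least 2 fold that of control wells; inactive = change under 2 fold.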 Only a sample is shown.

Experiment: A340 optical interference by library compounds – biochemical, MLSMR library, data from PS, PMK, MK assays, artefact control, profiling panel (AID 708);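 note: initial absorbance extrapolated from kinetic A340 decline of NADH oxidation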
Settings: compound absorbance at 340 nm, fold over control; at 10 µM; active compounds read high

Fold change, inactive:
O=C(c1cnn2ccccc12)N1CCc2ccccc21 1.12
CCOc1ccc(Cn2nnc(C(=O)Nc3ccc(OC)cc3OC)c2N)cc1 0.98
COc1ccc(NC(=O)c2cccc(NC(=O)c3ccco3)c2)c(OC)c1 1.07
O=C(NCCc1ccccn1)c1ccc(COc2ccccc2)o1 0.98
CCOC(=O)C1CCN(C(=O)Nc2ccc(Cl)cc2)CC1 1.01
COc1cccc(N(CC(=O)NC2CCCC2)C(=O)Cn2nnc(-c3ccc(C)cc3)n2)c1 1.01
Cc1nc(SCC(=O)Nc2cc(C)on2)c2c3c(sc2n1)CCCC3 1.02
CC1CCN(Cc2nc3c(c(=O)n(C)c(=O)n3C)n2CCc2ccccc2)CC1 0.98
NC(=O)COc1ccc2c3c(c(=O)oc2c1)CCCCC3 1.15
CCc1cc(=O)oc2cc(OCC(=O)N3CCCc4ccccc43)ccc12 1.08
CCOC(=O)N1CCC(NC(=O)CCc2cn(C)c3ccccc23)CC1 0.98
Cc1ccnc(N2C(=O)c3ccccc3C2Nc2ccc3c(c2)OCCO3)c1 (stereo not drawn) 1.06
CCOc1ccc(-c2cn(S(=O)(=O)c3cccc4nsnc34)nc2N)cc1 0.98
c1ccc(-n2ncc3c2ncn2c(CSc4nc5ccccc5s4)nnc32)cc1 1.06
c1ccc2c(CNn3cnnc3)cccc2c1 1.05
Cc1ccc(C(=O)NCC2CCCO2)o1 (stereo not drawn) 1.04
CCn1c(CSc2nncn2-c2ccc(OC)cc2)nc2cc(S(=O)(=O)N(C)C)ccc21 0.96
CC(C)(O)C#Cc1ccc(C(=O)N2CCC(C(N)=O)(N3CCCCC3)CC2)cc1 1.04
CCN(CC)S(=O)(=O)c1ccc2nc(COC(=O)c3n[nH]c4ccccc34)[nH]c2c1 1.03
COc1cccc(-c2nnc(NC(=O)c3ccc(S(=O)(=O)N(CC(C)C)CC(C)C)cc3)o2)c1 1.06
CC12COC3(C(=O)Nc4ccc(Cl)cn4)CC1CCC32C (stereo not drawn) 1.04
Cc1nc(N2CCCC2C(=O)O)c2oc3ccccc3c2n1 (stereo not drawn) 1.02
CCCCN(CC)CCCNC(=O)CS(=O)(=O)Cc1nc(-c2cccc(OC)c2)oc1C 1
CC(=O)Nc1cccc(Oc2cc(C#N)c(C#N)cc2N2CCOCC2)c1 1.1
Cn1c2ccccc2c2c(C(=O)N3CCN(c4ccc(F)cc4)CC3)cn(C3CCCC3)c(=O)c21 1.05
COc1ccc(CCNS(=O)(=O)c2ccc(C(=O)NCc3ccco3)cc2)cc1OC 0.99
Cc1ccc(S(=O)(=O)NC(C)C(=O)Nc2ccccc2C(=O)N2CCCC2)cc1 (stereo not drawn) 0.96
COc1ccc(-n2nnnc2SCC(=O)c2ccc(OC)c(OC)c2)cc1 1.03
Cn1cnc2c1c(=O)n(Cc1c(Cl)cccc1Cl)c(=O)n2C 1.04
Cc1cc(C(=O)NCCCc2ccccc2)no1 1
COc1ccc(C(=O)Cn2nnc(-c3ccc(N4CCOCC4)cc3)n2)cc1OC 1
CCOc1cccc(-c2nn3c(-c4ccccn4)nnc3s2)c1 1.01
O=C(CN1CCN(C(=O)c2ccco2)CC1)Nc1ccc(Cl)c(C(F)(F)F)c1 1
